Two sequences from paper PMC7862700, “An all-to-all approach to the identification of sequence-specific readers for epigenetic DNA modifications on cytosine” can be followed below.

Assay in all cases: DAPPL (digital affinity profiling via proximity ligation, sequencing); 10 mM Tris-HCl pH 7.5, 50 mM NaCl, 1 mM DTT, 4% glycerol, room temperature, 30 min; GST-TFs on glutathione beads, 16-mer random dsDNA library, 0.1% formaldehyde crosslink after washing; high values mean tight binding
Holding throughout (conditions): protein: recombinant; tags: N-terminal GST; dsDNA, one strand shown

The target of one experiment is ETV5 (Homo sapiens, UniProt P41161 1-510). Summed up:
(§1)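 A tag-only sample was pooled with DNA-barcoded human transcription factors that had been expressed in yeast as GST fusions and captured on glutathione beads. The pools were incubated for 30 min at room temperature with 200 nmole of a random double-stranded 16-mer DNA library in Tris/NaCl/DTT/glycerol buffer, then washed, crosslinked with 0.1% formaldehyde, proximity-ligated (BsaI/T4 ligase, 1 h, 37 °C), PCR-amplified and sequenced on an Illumina NextSeq500. Binding signal is each hexamer's read frequency for a factor divided by its frequency for the tag-only sample.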

The next experiment addresses T1, ELK4 (Homo sapiens, UniProt P28324-2 1-405).
T1 sequence: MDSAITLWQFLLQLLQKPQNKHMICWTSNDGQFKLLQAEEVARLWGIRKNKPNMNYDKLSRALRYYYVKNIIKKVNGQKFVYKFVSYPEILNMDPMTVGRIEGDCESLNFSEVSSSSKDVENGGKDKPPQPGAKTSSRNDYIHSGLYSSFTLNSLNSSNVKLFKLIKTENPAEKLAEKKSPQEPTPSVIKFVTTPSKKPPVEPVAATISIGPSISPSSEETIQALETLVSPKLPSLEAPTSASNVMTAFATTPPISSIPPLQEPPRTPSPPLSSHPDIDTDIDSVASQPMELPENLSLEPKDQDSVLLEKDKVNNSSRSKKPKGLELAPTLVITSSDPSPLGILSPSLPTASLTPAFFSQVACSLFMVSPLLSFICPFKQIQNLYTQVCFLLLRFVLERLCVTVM
Summed up: as §1

A further experiment has as its target T2, ETV7 (Homo sapiens, UniProt Q9Y603 1-341).
T2 sequence: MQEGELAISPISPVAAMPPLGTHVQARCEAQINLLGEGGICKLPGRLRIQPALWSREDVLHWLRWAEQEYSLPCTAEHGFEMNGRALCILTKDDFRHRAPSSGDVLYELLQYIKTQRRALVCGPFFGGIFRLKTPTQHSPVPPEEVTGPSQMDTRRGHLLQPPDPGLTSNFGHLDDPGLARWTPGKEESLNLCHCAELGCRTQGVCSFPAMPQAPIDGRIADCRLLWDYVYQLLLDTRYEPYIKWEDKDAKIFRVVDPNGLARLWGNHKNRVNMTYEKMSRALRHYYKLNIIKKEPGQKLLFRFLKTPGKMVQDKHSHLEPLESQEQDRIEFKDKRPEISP
Summed up:
as §1

The target of another experiment is T3, GABPA (Homo sapiens, UniProt Q06546 1-454).
T3 sequence: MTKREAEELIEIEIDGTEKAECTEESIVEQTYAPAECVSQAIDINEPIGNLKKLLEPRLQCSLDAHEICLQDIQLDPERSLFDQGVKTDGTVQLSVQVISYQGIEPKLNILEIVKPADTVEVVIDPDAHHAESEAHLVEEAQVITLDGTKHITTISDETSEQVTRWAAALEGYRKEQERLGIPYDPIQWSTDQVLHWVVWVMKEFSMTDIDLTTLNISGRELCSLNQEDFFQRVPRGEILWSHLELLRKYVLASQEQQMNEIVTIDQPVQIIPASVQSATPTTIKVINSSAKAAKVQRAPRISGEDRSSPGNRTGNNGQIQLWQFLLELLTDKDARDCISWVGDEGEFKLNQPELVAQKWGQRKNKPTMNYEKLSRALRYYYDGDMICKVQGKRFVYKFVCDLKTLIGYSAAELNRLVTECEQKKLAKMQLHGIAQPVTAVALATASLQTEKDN
The method, boiled down: as §1

The target of the next experiment is ELF1 (Homo sapiens, UniProt P32519 1-619). The method, boiled down: as §1
ELF1, sequence (P32519 whole entry): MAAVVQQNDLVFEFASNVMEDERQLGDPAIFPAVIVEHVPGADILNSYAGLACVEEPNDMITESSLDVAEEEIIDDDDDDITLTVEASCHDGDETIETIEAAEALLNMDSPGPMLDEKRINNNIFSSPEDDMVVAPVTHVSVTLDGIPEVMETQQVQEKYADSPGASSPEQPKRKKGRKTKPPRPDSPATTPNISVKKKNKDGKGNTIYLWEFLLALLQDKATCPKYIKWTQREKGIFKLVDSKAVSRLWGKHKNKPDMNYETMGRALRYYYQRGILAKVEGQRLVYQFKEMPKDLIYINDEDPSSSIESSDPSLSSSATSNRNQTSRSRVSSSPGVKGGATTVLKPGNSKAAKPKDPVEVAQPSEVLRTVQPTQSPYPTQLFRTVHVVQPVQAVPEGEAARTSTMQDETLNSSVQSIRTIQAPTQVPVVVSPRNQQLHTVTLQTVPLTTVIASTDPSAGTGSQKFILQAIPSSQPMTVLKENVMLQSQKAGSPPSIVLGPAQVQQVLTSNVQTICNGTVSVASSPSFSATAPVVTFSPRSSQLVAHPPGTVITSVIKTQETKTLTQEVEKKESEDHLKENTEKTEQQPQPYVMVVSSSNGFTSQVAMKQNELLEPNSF
For a further experiment, the target named is SPIB (Homo sapiens, UniProt Q01892 1-262). The method, boiled down: as §1
SPIB, sequence (Q01892 whole entry): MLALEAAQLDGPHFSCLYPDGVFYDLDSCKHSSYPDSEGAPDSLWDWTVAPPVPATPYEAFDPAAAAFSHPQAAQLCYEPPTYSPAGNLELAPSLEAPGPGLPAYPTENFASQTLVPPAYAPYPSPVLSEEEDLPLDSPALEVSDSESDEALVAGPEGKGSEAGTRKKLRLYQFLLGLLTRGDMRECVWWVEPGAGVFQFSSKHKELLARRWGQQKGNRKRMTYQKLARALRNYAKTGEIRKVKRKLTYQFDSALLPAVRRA
For the next experiment, the target named is T4, ELK3 (Homo sapiens, UniProt P41970 1-407).
T4 sequence: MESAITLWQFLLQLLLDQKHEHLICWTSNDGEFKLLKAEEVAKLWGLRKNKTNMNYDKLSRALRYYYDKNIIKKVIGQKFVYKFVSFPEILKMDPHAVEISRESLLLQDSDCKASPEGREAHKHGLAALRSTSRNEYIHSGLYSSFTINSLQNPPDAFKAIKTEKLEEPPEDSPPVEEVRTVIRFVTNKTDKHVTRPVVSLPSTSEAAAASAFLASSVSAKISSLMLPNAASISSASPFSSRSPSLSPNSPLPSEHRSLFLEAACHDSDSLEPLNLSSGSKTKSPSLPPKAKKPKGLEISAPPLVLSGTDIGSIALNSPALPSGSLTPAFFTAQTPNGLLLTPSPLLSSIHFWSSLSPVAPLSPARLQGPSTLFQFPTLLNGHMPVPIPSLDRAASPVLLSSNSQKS
The method, boiled down: as §1

In another experiment the target is T5, SPIC (Homo sapiens, UniProt Q8N5J4 1-248).
T5 sequence: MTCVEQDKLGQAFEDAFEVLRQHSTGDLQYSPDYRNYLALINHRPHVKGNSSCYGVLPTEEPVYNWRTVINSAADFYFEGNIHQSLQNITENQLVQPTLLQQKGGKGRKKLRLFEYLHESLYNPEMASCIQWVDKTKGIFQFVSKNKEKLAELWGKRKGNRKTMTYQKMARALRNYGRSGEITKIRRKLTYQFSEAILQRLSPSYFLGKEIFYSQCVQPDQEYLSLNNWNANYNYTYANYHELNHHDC
Summed up: as §1

The next experiment has as its target T6, ETV3L (Homo sapiens, UniProt Q6ZN32 1-361).
T6 sequence: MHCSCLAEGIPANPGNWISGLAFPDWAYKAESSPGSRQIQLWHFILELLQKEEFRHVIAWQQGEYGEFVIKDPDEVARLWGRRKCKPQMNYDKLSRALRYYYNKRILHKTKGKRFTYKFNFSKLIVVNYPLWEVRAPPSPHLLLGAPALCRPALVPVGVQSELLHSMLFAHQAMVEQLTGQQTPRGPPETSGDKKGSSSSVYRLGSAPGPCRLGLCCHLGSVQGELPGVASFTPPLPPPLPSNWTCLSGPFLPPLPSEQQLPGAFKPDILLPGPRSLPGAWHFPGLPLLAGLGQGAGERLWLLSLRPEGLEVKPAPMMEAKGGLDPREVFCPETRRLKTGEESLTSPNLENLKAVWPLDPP
The method, boiled down:
as §1

For the next experiment, the target named is T7, ETV3 (Homo sapiens, UniProt P41162-2 1-143).
T7 sequence: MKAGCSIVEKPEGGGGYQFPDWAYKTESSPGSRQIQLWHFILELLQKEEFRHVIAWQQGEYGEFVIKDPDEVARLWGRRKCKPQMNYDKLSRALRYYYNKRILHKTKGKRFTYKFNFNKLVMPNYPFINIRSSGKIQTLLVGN
The method, boiled down:
as §1

ETV5, sequence (P41161 whole entry, the tested form may be a part): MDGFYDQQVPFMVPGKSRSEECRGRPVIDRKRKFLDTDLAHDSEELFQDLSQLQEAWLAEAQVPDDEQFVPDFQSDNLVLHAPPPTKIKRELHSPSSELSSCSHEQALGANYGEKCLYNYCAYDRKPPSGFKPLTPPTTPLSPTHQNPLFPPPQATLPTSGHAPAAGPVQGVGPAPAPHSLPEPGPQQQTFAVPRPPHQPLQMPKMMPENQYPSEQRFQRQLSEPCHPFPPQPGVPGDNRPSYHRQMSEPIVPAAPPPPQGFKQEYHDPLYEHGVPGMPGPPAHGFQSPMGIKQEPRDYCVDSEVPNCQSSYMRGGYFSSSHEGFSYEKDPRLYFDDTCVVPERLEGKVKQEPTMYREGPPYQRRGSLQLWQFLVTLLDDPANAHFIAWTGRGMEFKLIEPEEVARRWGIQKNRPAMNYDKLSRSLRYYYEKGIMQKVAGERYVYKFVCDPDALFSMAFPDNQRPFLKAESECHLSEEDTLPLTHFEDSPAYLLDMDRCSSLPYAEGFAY

As for CGAGGT, the binding signal with ETV5 is 1.01 fold enrichment (6-mer frequency, TF over GST control); with ELK4, 1.06 fold enrichment (6-mer frequency, TF over GST control); with ETV7, 1.02 fold enrichment (6-mer frequency, TF over GST control).

Regarding TGGTCG, the binding signal is 1.08 fold enrichment (6-mer frequency, TF over GST control) with GABPA; 1.02 fold enrichment (6-mer frequency, TF over GST control) with ELF1; 1 fold enrichment (6-mer frequency, TF over GST control) in the experiment with SPIB; 1.11 fold enrichment (6-mer frequency, TF over GST control) with ELK3; 1.06 fold enrichment (6-mer frequency, TF over GST control) with ETV5; 1.13 fold enrichment (6-mer frequency, TF over GST control) with SPIC. The binding signal in the experiment with ETV3L is 1 fold enrichment (6-mer frequency, TF over GST control); in the experiment with ETV3, 1 fold enrichment (6-mer frequency, TF over GST control).
